{"source": "PubChem BioAssay (NCATS)", "note": "Results filed as inconclusive are left out. Entries that show only a call come without a potency. The source made the active and inactive calls. Calls follow the shape of the dose curve; as a rule, active = well fitted cell-killing curve with a large enough effect; inconclusive = small, poorly fitted or top-dose-only effect, or effect the other way; inactive = flat fitted curve, though single readings scatter. Potency is read from the fitted curve at half-maximal effect.", "data": [{"system": "HeLa", "test": "Primary qHTS to identify gynecologic anti-cancer compounds using libraries of approved drugs and bioactive compounds (AID 1345084); also: nearly all actives have a fitted effect of over 55% in size", "details": "Gynecologic cancer cell panel viability, ATPlite luminescence, 48 h; series mostly up to 57.5 µM", "in_short": "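Five-concentration response, 48 h; readout is ATP-driven luciferase luminescence.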", "values": [{"compound": "Nc1ccc(Sc2ccc(N)cc2)cc1", "Potency": "inactive"}, {"compound": "O=c1[nH]c2ccc(Cl)cc2c(N[C@@H]2CN3CCC2CC3)c1-c1nc2ccccc2[nH]1", "Potency": "3.16 µM (active)"}, {"compound": "CCO/N=C(\\CC)C1=C(O)CC(c2c(C)cc(C)cc2C)CC1=O", "note": "(stereo not given)", "Potency": "inactive"}, {"compound": "CC(C)[C@]12O[C@H]1[C@@H]1O[C@]13[C@]1(O[C@H]1C[C@H]1C4=C(CC[C@@]13C)C(=O)OC4)[C@@H]2O", "Potency": "0.158 µM (active)"}, {"compound": "S=C(SSC(=S)N1CCCCC1)N1CCCCC1", "Potency": "inactive"}, {"compound": "O=C(O)C(Cl)Cl", "Potency": "inactive"}, {"compound": "O=C(O)c1cc(Oc2ccc(C(F)(F)F)cc2Cl)ccc1[N+](=O)[O-]", "Potency": "inactive"}, {"compound": "CCOCCOC(C)=O", "Potency": "inactive"}, {"compound": "C/C=C(/C)C(=O)O[C@H]1C(C)=C2[C@H]([C@@H]1OC(=O)CCCCCCC)[C@@](C)(OC(C)=O)C[C@H](OC(=O)CCC)[C@@]1(O)[C@H]2OC(=O)[C@@]1(C)O", "Potency": "0.447 µM (active)"}, {"compound": "O=C(O)CNC(=O)c1c(O)c2ccccc2n(Cc2ccccc2)c1=O", "Potency": "inactive"}]}]}
